In article PMC12136788:
Positions count from the first letter of the chain named. Whole data set: some 24,000 sequences, median “enrichment r” near 0.99, cut for the highest 2% near 3.7. The full list was thinned out, with the highest values kept by preference.

T1: UNK ZnF1-3 (human, UniProt Q9C0B0 31-174)
T1 sequence: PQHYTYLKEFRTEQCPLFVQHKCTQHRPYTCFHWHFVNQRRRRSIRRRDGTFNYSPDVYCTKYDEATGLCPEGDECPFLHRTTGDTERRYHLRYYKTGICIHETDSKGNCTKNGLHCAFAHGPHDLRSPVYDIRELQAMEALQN

B1: chr2:217001844:217001845:+_ENSG00000079246_ENST00000392132|hu_hu|hu_hu_hu_mus_False|18_28 (ssRNA)
RNA: GGGAGUUCUACAGUCCGACGAUCACCAACUUGAGGAUUAGAUCUUUUGUCAUAAGCAUAUCGGACGAUGGCGACCAUGUUUAACUCAUCCAAAGCAUGAACGAGAGAGGAAAGUGCAACUGCAGCUGCCUCAUCAUCCUUUGCCAACAGAGGAUUGAGCAUCA
B2: 7301359_7301479_2013_3pUTR_ENSMUSG00000024764_ENSMUST00000025675|mouse|control|control (ssRNA)
RNA: GGGAGUUCUACAGUCCGACGAUCGACACCCAUGACAGGAAAGCAGUGGUACGCCACUGAAAGGCAUCCCAGGGGUGCCAAGACAGUGGCACGAGUGCCUCAUUGAGGCGGUGAGGGGUGGGGCUCGGGAGAACAGGCAAAGGGCAACAGAGGAUUGAGCAUCA
B3: chr12:39756943:39756944:-_ENSG00000139116_ENST00000544797|hu_mus|hu_hu_hu_mus_False|8_28 (ssRNA)
RNA: GGGAGUUCUACAGUCCGACGAUCGGUUUGGCUGUUACCCCCAAGGGAAUCCUGCAAGAGUCUUGUCAGCUUAGAGUCUCUGUAAGGGACAUGGGUGGCUCUCUUGCUCUUGUCUCCCAAGGCGCUGAUUACAUUGCCAAGAGCCAACAGAGGAUUGAGCAUCA
B4: chr13:48835921:48835922:+_ENSG00000136156_ENST00000378565|hu_hu|FALSE|FALSE (ssRNA)
RNA: GGGAGUUCUACAGUCCGACGAUCGAUAUGGGUUAUACAAAUUAGUAACACAAGUUAUUUCUUAAAUUCCAAACAUUUUCUAAAAUAUUAUUACAGCAGAUGCCUAGGAUAUUAAAACAUAAAGGUGGAAAUCAUUCUCUAAAUCAACAGAGGAUUGAGCAUCA
B5: chr11:69466387:69466388:+_ENSG00000110092_ENST00000227507|hu_hu|FALSE|FALSE (ssRNA)
RNA: GGGAGUUCUACAGUCCGACGAUCACACGUAAAGGAUGGAACCUAAUCCUCUCCCGAGACGCCUCCUUUGUGUUAAUGCCUAUUCUUACAACAGAGAAACAAGUACAUUAAUAUAAAAACGAGUUGAUUAUUGGGGUAUAAAAUCAACAGAGGAUUGAGCAUCA
B6: chr5:128440902:128440903:+_ENSG00000066583_ENST00000173527|hu_mus|hu_hu_hu_mus_True|1_58 (ssRNA)
RNA: GGGAGUUCUACAGUCCGACGAUCUUGAACGGUGCUGCCAAGUCCUUUGGGGUAUUGUUCCGUUAUGAUAACUGGAAUUCCUAAAAUCCGAGCUCCUUGCAACAGUCUCUGUCCCACACUAAUGAUGUCCCCAAAGUACUUGAUCAACAGAGGAUUGAGCAUCA
B7: chr1:109605286:109605287:-_ENSG00000197780_ENST00000461096|hu_mus|hu_hu_hu_mus_True|78_98 (ssRNA)
RNA: GGGAGUUCUACAGUCCGACGAUCAAGUUUCAGAGUAUUCAGUGAUCACCUCUUUAACAAUUGUAAUCCUUAUUAUAAGCUAAGCAGAAUAAUAAUUUAAUACCGUAAGUGAACUACACACAAAGCCUGAACCGCGAAAAUGGUCAACAGAGGAUUGAGCAUCA
B8: chr1:46159212:46159213:+_ENSG00000159596_ENST00000372025|hu_mus|hu_hu_hu_mus_True|58_58 (ssRNA)
RNA: GGGAGUUCUACAGUCCGACGAUCUCUGAUCCCUCCCAAGAAAGCUAGGAAACCGGCUCCAUAAGCCAUCUGAGUGAAAGCUAAUAUGGGGAUAUAAGACUUUGUUAUUACCAUGAGAAGUGGGGGAGCAGUAAAGGGGAUUAACAACAGAGGAUUGAGCAUCA
B9: chr11:69466387:69466388:+_ENSG00000110092_ENST00000227507|hu_hu|motif|central (ssRNA)
RNA: B5 RNA with U80G, A81G
B10: chr2:27445747:27445748:+_ENSG00000084774_ENST00000264705|hu_hu|FALSE|FALSE (ssRNA)
RNA: GGGAGUUCUACAGUCCGACGAUCGGAGGCAGGGUCACCAGGCCCAUUACUUAAGAAGAGACCCUCAUACUCUUGGCUGUCUAGUGCAUGGUCCCAGGGUACCACAGUGACCUCAGCCCCACGCUGGCAGAGGCAUCGGAUCUGCAACAGAGGAUUGAGCAUCA
B11: chr9:95013113:95013114:-_ENSG00000196305_ENST00000443024|hu_hu|hu_hu_hu_mus_False|68_88 (ssRNA)
RNA: GGGAGUUCUACAGUCCGACGAUCCUCAGUCAGAAAGGGCGUGUAAGGAGCCAUAAGUCUGCACAGAGAAAGCAGAACACUGAACAGUGUCUCCAGAGCCAUGACACAGUCUUCCACCCCACUCUCACCCUUUAACCUCCUCCUCAACAGAGGAUUGAGCAUCA
B12: 142899929_142900494_654_CDS_ENSMUSG00000031004_ENSMUST00000033310|mouse|control|control (ssRNA)
RNA: GGGAGUUCUACAGUCCGACGAUCAAGGCCCUUGGCAUACACAAAAGAUCUUCUUGAAGCAGUCAUUUUUGAAGCUUUGGUAUCUUGACCUUCCCCAUCAGGGUCAGCACAGAAGCUAUCUCUUGAGGCUCGCCUUGAUGGUUCCAACAGAGGAUUGAGCAUCA
B13: chr12:111890518:111890519:-_ENSG00000204842_ENST00000389154|hu_hu|FALSE|FALSE (ssRNA)
RNA: GGGAGUUCUACAGUCCGACGAUCUUGGAUGUUACAAGAAAUCAACAUAUAUAUUUUAAAAACAAAAUAAAUGAAAUUCUAGUUUUCUGUGCUUCCAGUUGGUAGAAGCAGUAGAAGGGAGGAGGGAAUUUGGCCUUUCGGUUCCAACAGAGGAUUGAGCAUCA
B14: chr15:57879074:57879075:-_ENSMUSG00000022361_ENSMUST00000070143|mus_hu|motif|central (ssRNA)
RNA: GGGAGUUCUACAGUCCGACGAUCCAGCUGUCUGAGUGAGGAAAUCAGCUACAUUGCAGCAUUUUGGAAUUACUAAUAAAGCGGUAGUUAAAAAAUAAAAAGUUUAUAAAAAUGAAAGCAGCAUGCAUAUUCAAGGCUUUUUCACAACAGAGGAUUGAGCAUCA
B15: chr15:57879074:57879075:-_ENSMUSG00000022361_ENSMUST00000070143|mus_hu|FALSE|FALSE (ssRNA)
RNA: B14 RNA with G82U, G83A
B16: chr6:136509389:136509390:+_ENSMUSG00000030213_ENSMUST00000032335|mus_hu|FALSE|FALSE (ssRNA)
RNA: GGGAGUUCUACAGUCCGACGAUCAAUAUUAUUAUCAGCUUUAUUUUUCUCAUCCAAUGAGUCUUUACUCUGAAUUUGCUCUAAUUUUUCAUCAGCUCCAUUUUUUUCAAGAAAAUCAUCAUCUUUAUUGCUACUUGGUUCUAUCAACAGAGGAUUGAGCAUCA

biological target: T1, UNK ZnF1-3; experiment: nsRBNS (natural sequence RNA bind-n-seq); RBNS binding buffer (assumed for nsRBNS): 25 mM Tris pH 7.5, 150 mM KCl, 3 mM MgCl2, 0.01% Triton X-100, 500 ug/ml BSA, 20 U/ml SUPERase-In, 4 C; UNK is unkempt and MSI1 is Musashi-1; names of the RNAs are library labels; protein concentration not given here; high values mean tight binding

Point of comparison: B1, binding signal 1.42 enrichment R. Against it:
- B2 — lower, 1.24 enrichment R
- B3 — lower, 0.697 enrichment R
- B4 — higher, 1.52 enrichment R
- B5 — higher, 5 enrichment R
- B6 — lower, 0.681 enrichment R
- B7 — lower, 0.993 enrichment R
- B8 — lower, 1.4 enrichment R
- B9 — higher, 4.6 enrichment R
- B10 — lower, 1.01 enrichment R
- B11 — higher, 1.57 enrichment R
- B12 — lower, 0.52 enrichment R
- B13 — lower, 1.07 enrichment R
- B14 — higher, 6.18 enrichment R
- B15 — higher, 7.31 enrichment R
- B16 — lower, 0.334 enrichment R
